Laboratory results as given in ChEMBL document CHEMBL5308504, “Tm Shift (DSF) assay results for EUbOPEN Chemogenomics Library” (2023).

Tests used:
[1] = target: Bromodomain-containing protein 4 (Homo sapiens) (UniProt O60885); conditions: Compound concentration 20.0 uM, Protein concentration 2.0 uM, Result type QC Liability
[2] = target: T1, Transcription intermediary factor 1-alpha (Homo sapiens) (UniProt O15164); conditions: Compound concentration 20.0 uM, Protein concentration 2.0 uM, Result type QC Liability
T1 sequence (whole entry): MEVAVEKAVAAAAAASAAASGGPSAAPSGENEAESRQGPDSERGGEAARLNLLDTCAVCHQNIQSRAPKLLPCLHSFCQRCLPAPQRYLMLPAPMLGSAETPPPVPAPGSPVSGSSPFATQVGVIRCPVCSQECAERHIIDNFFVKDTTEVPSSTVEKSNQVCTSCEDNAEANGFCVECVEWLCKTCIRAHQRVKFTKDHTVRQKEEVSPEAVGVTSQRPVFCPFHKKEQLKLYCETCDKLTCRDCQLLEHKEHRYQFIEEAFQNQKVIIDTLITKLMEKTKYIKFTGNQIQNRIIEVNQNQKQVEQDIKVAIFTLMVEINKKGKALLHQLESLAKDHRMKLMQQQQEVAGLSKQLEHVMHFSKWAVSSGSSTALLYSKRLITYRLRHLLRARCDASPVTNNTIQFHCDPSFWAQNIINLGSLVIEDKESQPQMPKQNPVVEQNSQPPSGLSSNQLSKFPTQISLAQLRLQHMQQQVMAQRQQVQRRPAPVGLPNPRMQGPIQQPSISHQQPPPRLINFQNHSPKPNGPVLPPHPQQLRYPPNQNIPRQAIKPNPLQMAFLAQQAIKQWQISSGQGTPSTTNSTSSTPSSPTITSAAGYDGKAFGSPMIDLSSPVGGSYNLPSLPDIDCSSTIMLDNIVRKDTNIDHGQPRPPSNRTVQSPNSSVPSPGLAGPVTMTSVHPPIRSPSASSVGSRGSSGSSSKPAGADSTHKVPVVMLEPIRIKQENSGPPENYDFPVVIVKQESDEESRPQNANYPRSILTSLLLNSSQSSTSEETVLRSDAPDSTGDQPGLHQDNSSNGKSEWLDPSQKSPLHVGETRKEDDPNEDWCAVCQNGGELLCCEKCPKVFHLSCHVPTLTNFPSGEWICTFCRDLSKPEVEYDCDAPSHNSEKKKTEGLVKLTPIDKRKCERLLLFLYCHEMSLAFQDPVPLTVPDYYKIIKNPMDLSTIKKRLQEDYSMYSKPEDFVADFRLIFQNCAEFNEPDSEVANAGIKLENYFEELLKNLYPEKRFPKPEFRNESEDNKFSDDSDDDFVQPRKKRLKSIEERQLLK

Compound	ΔTm [1]	ΔTm [2]
O=C(O)c1ccnc(N2CC(O)(c3ccc(OCc4c(-c5c(Cl)cccc5Cl)noc4C4CC4)cc3Cl)C2)c1	-4.33 °C	-1.77 °C
CC(=O)c1c(C)c2cnc(Nc3ccn(C)n3)nc2n(C2CCCC2)c1=O	-0.76 °C	-2.16 °C
CNC(=O)COc1cc2cc(Nc3nc(N4C[C@H](C)C[C@H](C)C4)ncc3Cl)ccc2n(C)c1=O	-0.33 °C	0.23 °C
CC(=O)N1CCN([C@H]2CCC[C@@H](NC(=O)c3cc4c(F)ccc(C)c4[nH]3)C2)CC1	-1.7 °C	-1.5 °C
NC(=O)C1CCCc2c1[nH]c1ccc(Cl)cc21 (centres undefined)	-1.42 °C	-1.04 °C
N=C(N)NCCC[C@H](NC(=O)CC1(CC(=O)N2CCN(C3c4ccccc4NC(=O)c4ccccc43)CC2)CCCC1)C(=O)NCCn1c(=O)n(-c2ccccc2)n(-c2ccccc2)c1=O (some centres undefined)	0.44 °C	-2.38 °C
Oc1c(-c2cccnc2)cnn1-c1ccccn1	-1.85 °C	0.29 °C
Cc1nc(-c2ccc(C(F)(F)F)cc2)sc1C(=O)NCc1ccc(OC(C)(C)C(=O)O)cc1	-2.8 °C	-1.73 °C
COc1cccc(-c2c(C)c(Cc3c(F)cccc3C(F)(F)F)c3n(c2=O)[C@@H]([C@@H](N)c2ccccc2)CS3)c1F	-3.06 °C	0.28 °C
CN[C@@H](C)C(=O)N[C@H](C(=O)N1CCC[C@H]1C(=O)Nc1sc(-c2ncco2)nc1-c1ccccc1)C1CCCCC1	-2.68 °C	-2.9 °C
CCc1ccc(N(CC(C)C)S(=O)(=O)c2ccc(OCC3CCOCC3)c(CO)c2)cc1	-3.99 °C	-0.46 °C
O=C(NC[C@@H]1[C@H]2CN(C(=O)OCc3cc(C(F)(F)F)cc(C(F)(F)F)c3)C[C@@H]12)c1ccc2[nH]nnc2c1	2.07 °C	1.3 °C
